In the library only some 4.6% were active in any assay of this set; here they are far more common.
TRHR PAM: allosterically enhances the human TRH receptor | enhancement, % at 2 µM | actives 0.66% (n = 360,000) | TRHR cells, fluo-8 calcium fluorescence, EC20 TRH enhancement; in the data active means enhancement above about 30%
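Enhancer read-out: after compound pinning and an initial kinetic agonist-mode read, an EC20 of TRH (10 nM final) was injected and fluo-8 calcium signal (Ex 480/Em 530) followed at 1 s/cycle for 100 cycles in TRHR-expressing cells.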
TRHR agonist: agonists of human TRH receptor; TRHR cells, calcium flux fluo-8, FDSS agonist mode; actives 0.18% (n = 360,000); P34981; activation, % at 2 µM
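TRHR-expressing cells, plated overnight in medium with 10% serum, were loaded with fluo-8 calcium dye at room temperature. After a 10 s baseline, library compound was pin-added and calcium release was recorded kinetically (ex 480/em 530) as agonist response.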
D1 antagonist: antagonists of human D1 dopamine receptor | P21728 | HEK293 TREx D1 cells, calcium flux, dopamine EC80; stronger effect = lower value | activity change, negative = inhibition, % at 10 µM | actives 3.2% (n = 360,000); in the data active means activity change below about -30%
Target sequence (P21728 whole entry, looked up): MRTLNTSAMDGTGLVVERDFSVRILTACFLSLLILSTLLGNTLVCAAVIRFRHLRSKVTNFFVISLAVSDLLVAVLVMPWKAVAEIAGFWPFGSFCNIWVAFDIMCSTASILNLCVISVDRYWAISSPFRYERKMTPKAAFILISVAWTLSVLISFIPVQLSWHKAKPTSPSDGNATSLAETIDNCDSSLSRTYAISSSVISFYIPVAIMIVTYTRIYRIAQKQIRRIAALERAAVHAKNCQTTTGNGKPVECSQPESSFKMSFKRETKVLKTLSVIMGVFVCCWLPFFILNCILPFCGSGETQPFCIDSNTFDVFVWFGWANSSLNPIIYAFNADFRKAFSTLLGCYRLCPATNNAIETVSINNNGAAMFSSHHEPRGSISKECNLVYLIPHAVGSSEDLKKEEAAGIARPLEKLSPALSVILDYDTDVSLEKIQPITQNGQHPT
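Cells carrying a force-coupled, tetracycline-inducible human D1 receptor report calcium flux. Each well gets a 10 s baseline, compound with 180 s monitoring, then an EC80 dopamine stimulus with a second 180 s kinetic read.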
D1 ag: activates the human D1 dopamine receptor. P21728. HEK293 T-REx D1 cells, calcium flux, agonist mode. AID 504660. activation, % at 2 µM. actives 1% (n = 360,000)
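Inducible HEK293 T-REx D1 cells, force-coupled to calcium signalling, were plated at 4000 cells/well with tetracycline and held overnight at 30 C. After no-wash calcium dye loading, compound-evoked calcium rise over 180 s flagged agonists.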
D1 potentiator: potentiators of human D1 dopamine receptor; P21728; HEK293 TREx D1 cells, calcium flux, dopamine EC20 potentiation; potentiation, % at 10 µM; actives 0.036% (n = 360,000); AID 504651; in the data active means potentiation above about 30%
Hits are given with their value; - = inactive; . = no result shown; ! = repeats disagree. Unless noted, no stated cut-off is given here; in the data, active means activation above about 30%; inactive means the rest.

SMILES	TRHR PAM	TRHR agonist	D1 antagonist	D1 ag	D1 potentiator
CC(=O)Nc1ccc2c(c1)CN(c1cc(C)ccc1C)CO2	-	-	-37	-	-
Cc1ccc(C(=O)NCC(=O)Nc2ncccc2C)s1	-	-	-	-	-
Cc1cccc(NC(=O)NCc2cccnc2)c1C	-	-	-34	-	-
Cc1cccc(N2C(=O)CN=C2Nc2nc(C)cc(C)n2)c1	-	-	-32	-	-
CCCOC1CCCN(C(=O)c2cc(COc3c(F)cccc3F)on2)C1 (stereo unspecified)	-	-	-	-	-
Cc1ccc(S(=O)(=O)/N=C2\C=C(Nc3cccc(C(=O)O)c3)C(=O)c3ccccc32)cc1	-	-	-	-	-
COc1ccc(-c2nonc2NC(=O)c2ccco2)cc1OC	-	-	-36.9	-	-
COc1ccc(C(=O)C2CCN(C(=S)NCCc3ccc(OC)c(OC)c3)CC2)cc1	-	-	-	-	-
CC1=C([N+](=O)[O-])C(c2ccc3c(c2)OCO3)N(C)C(=O)N1C (stereo unspecified)	-	-	-	-	-
Cn1nnnc1SCCNCc1ccc(OCc2ccc(Cl)cc2)cc1	-	-	-	46	-
COc1ccc2nc(NC(=O)c3ccc(S(=O)(=O)N4CCCC(C)C4)cc3)sc2c1 (stereo unspecified)	-	-	-	-	-
O=C1c2ccccc2NC(c2ccc(O)cc2)N1c1ccccc1 (stereo unspecified)	-	-	-75.4	-	-
O=C(c1cc(-c2ccccc2Cl)nc2ccccc12)N1CCC1	-	-	-	-	-
COc1ccc(N2CCN(C(=O)c3nc(-c4ccc(Cl)cc4)n4c3CCCCC4)CC2)cc1	-	-	-	-	-
CCN(CC)S(=O)(=O)c1ccc(Cl)c(NC(=S)NC(=O)C2CCCC2)c1	-	-	-	32	.
CCN(CC)S(=O)(=O)c1ccc(N=NC2=C(O)CCCC2=O)cc1	-	-	-	-	-
O=C(COCc1cc(-c2ccco2)on1)Nc1cc(Cl)ccc1O	-	-	-	-	-
O=C(Oc1ccc2cc(Br)ccc2c1)N1CCCCCC1	-	-	-	40.6	-
COc1ccc(CN2CCC(CO)(Cc3cccc(C(F)(F)F)c3)CC2)cc1Cn1cccn1	-	-	-	34	-
CC(C)Oc1ccc(/C=C/C(=O)NCC2COc3ccccc3O2)cc1 (stereo unspecified)	-	-	-91.4	-	-
NS(=O)(=O)c1ccc(NCc2c(F)cccc2Cl)cc1	-	-	-35	-	-
CC(=O)c1ccc(OCc2cc(C(=O)N3CCCCCCC3)no2)cc1	-	-	-38	-	-
CCN(CC)S(=O)(=O)c1cc(NC(=O)NCCCl)ccc1C	-	-	-	-	-
COc1cccc(NC(=O)Cn2c(=O)n(-c3ccccc3)c(=O)c3c4c(sc32)CCCC4)c1	-	-	-	-	-
Cc1ccc(C)c(OCCC(=O)N2CCN(S(=O)(=O)c3ccc([N+](=O)[O-])cc3)CC2)c1	-	-	-32.6	-	-
SMILES	TRHR PAM	TRHR agonist	D1 antagonist	D1 ag	D1 potentiator
Cc1ccc(S(=O)(=O)Nc2ccc(S(=O)(=O)Nc3nccs3)cc2)c([N+](=O)[O-])c1	58	-	-	-	-
O=C1CN2C(=N1)N(Cc1ccccc1)c1ccccc12	-	-	-87.3	-	-
CN1CCN(CCCNC(=O)CCC(=O)N2CCOc3ccccc32)CC1	-	-	-	-	-
O=C1N/C(=N\N=C\c2cccs2)SC1Cc1ccc(Cl)c(Cl)c1 (stereo unspecified)	-	-	-43	-	-
COc1ccc(NC(=O)CCC(=O)OCc2ccc(C(=O)Oc3ccc(Cl)cc3)cc2)cc1	-	-	-31.3	-	-
Cc1nc2cccnc2n1C1CCN(S(=O)(=O)c2ccc(Cl)cc2)CC1	-	-	-	-	-
COC(=O)c1sccc1NC(=O)Cn1cnc2c1c(=O)n(C)c(=O)n2C	-	-	-	-	-
COCCNC(=O)c1ccccc1NC(=O)c1nsc2ccccc12	-	-	-	-	-
CC1CCCCC1NC(=O)/C(C#N)=C/c1ccc(F)c(F)c1 (stereo unspecified)	-	-	-45	-	-
COc1ccc(CCN(C)C(=O)CSc2nccn2C)cc1OC	-	-	-	-	-
Cc1ccnc(NS(=O)(=O)c2cc(-c3cc(C)no3)ccc2C)c1	-	-	-	-	-
O=C(Nc1nnc(S(=O)(=O)N2CCCCC2)s1)c1cccc(Br)c1	-	-	-	30	-
COc1ccc(N2CCOCC2)c(NC(=O)c2ccc3c(c2)OCO3)c1	37.8	-	-	-	-
Cc1ccc(OCc2nc(-c3cccnc3)no2)cc1C	-	-	-	-	-
CC(C)(C)C(=O)N1CCN(c2ccc(NC(=O)c3ccc4c(c3)OCCO4)cc2)CC1	-	-	-30.3	-	-
CCOCCCNC(=O)C1CCN(Cc2ccc(OCc3ccccc3)c(OC)c2)CC1	-	-	-	-	-
NC(=O)c1ccccc1-c1noc(-c2ccccc2F)n1	-	-	-	-	-
CCC(NC(=O)c1ccc2nc(Cc3ccc(OC)cc3)oc2c1)c1ccncc1 (stereo unspecified)	-	-	-41	-	-
CC(Oc1ccc(Cl)cc1)C(=O)NNC(=S)NC(=O)c1ccco1 (stereo unspecified)	-	-	-	44	-
COc1cc(CNC(C)C)c(Br)cc1OC1CCCC1	-	-	-49	-	-
O=C(O)Cn1cccc1C(=O)c1ccccc1	-	-	-	33	-
COC(=O)CC(NS(=O)(=O)c1cccs1)c1ccc2c(c1)OCO2 (stereo unspecified)	-	-	-56	-	-
CC(NC(=O)c1ccc(S(=O)(=O)N(C)C)cc1)c1ccccc1 (stereo unspecified)	-	-	-	-	-
CCN(CC)c1cc2c(cc1F)c(=O)c(S(=O)(=O)c1cccc(C)c1)cn2C	-	-	-	-	-
CCCS(=O)(=O)N1CCCC(C(=O)NCCCOCC)C1 (stereo unspecified)	-	-	-	-	-
SMILES	TRHR PAM	TRHR agonist	D1 antagonist	D1 ag	D1 potentiator
COC(=O)c1nnn(-c2nonc2N)c1CSc1nc2ccccc2s1	-	-	-	-	-
CCN(CCCNC(=O)Cn1ncc2c(=O)oc3ccccc3c21)c1cccc(C)c1	-	-	-37	-	-
CCOC(=O)CSc1nnc(CNC(=O)c2ccc(S(=O)(=O)N3CCOCC3)cc2)n1C	-	-	-	-	-
Nc1n[nH]c(C2CCCCC2)n1	-	-	-	-	-
Cc1noc(/C=C/c2ccc(-c3ccccc3Cl)o2)c1[N+](=O)[O-]	-	32	-	133	-
CCN(CC)CCC(c1ccc(OC)cc1)c1c(O)cc(OC)cc1OC (stereo unspecified)	-	-	-31.5	-	-
CCOc1ccc(C(CC(=O)O)N2Cc3ccccc3C2=O)cc1OC (stereo unspecified)	-	-	-	-	-

Compound activity deposited in PubChem BioAssay by National Center for Advancing Translational Sciences (NCATS).
